Reference: PubChem BioAssay (NCATS)
A number with no mark means an inactive call. Calls of active or inactive are those of the source. Calls come from the whole dose curve; as a rule, active = well fitted curve in the direction sought with a large enough effect; inconclusive = small, poorly fitted or top-dose-only effect, or effect the other way, or another doubt; inactive = no such curve, though single readings can be large or run the other way.

These compounds were tested against Beta-2 adrenergic receptor (Homo sapiens) (UniProt P07550) (assay: qHTS validation assay of beta-arrestin-biased ligands of beta2-adrenergic receptor (AID 485366; note: 0% is about no effect)). Conditions: cell-based beta-arrestin recruitment to ADRB2, qHTS; series mostly up to 46.1 µM; activation: at the top concentration.
Sequence of Beta-2 adrenergic receptor (Homo sapiens) (P07550 whole entry, looked up): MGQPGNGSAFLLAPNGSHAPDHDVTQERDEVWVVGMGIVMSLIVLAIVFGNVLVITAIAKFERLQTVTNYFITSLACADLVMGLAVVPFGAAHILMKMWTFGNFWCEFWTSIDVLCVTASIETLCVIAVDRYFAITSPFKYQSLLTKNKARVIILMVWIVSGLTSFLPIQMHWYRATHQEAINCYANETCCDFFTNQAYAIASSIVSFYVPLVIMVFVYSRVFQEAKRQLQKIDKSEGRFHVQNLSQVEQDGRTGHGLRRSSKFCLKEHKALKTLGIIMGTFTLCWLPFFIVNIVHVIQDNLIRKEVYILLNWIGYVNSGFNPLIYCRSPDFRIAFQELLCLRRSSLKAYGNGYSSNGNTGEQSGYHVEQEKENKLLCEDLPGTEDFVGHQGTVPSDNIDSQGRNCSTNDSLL
Description: NIH Molecular Libraries Probe Production Network [MLPCN]
NIH Chemical Genomics Center [NCGC]
PI: Bryan Roth and Bob Lefkowitz
The concept of biased agonism is an emerging concept of molecular pharmacology which proposes that seven transmembrane receptors (7TMRs) or G protein-coupled receptors (GPCRs), exist in multiple signaling conformations and complexes and that ligands (either agonists or antagonists) can induce signaling biased responses for distinct signal transduction cascades.
Furthermore, accumulating evidence over the last decade has drawn attention to a novel function of beta-arrestins as signal transducers that scaffold various signaling molecules upon activation of 7TMRs. […] This beta-arrestin-biased signaling presumably leads to distinct physiological outcomes from those by G protein activation.
Additionally, the active receptor conformations which […] on this beta-arrestin signaling are likely different from those activating G protein signaling
The goal of this screening project will be to discover and optimize novel beta-arrestin-biased ligands for beta2-AR signaling. A luminescent cell-based assay for beta2-AR-mediated agonism, known as the Tango assay, has been validated in which ligand binding of a recombinant beta2-AR and subsequent recruitment of a recombinant beta-arrestin lead to the release of the transcriptional activator tTA, which upregulates transcription of a tTA-responsive luciferase gene. […] Compounds were screened as a concentration-titration series that ranged from 46 microM to 0.6 nM.
NCGC Assay Protocol Summary:
Tango cells were dispensed into white, solid, tissue-culture-treated 1536-well plates at 1500 cells/well in DMEM, containing 1% fetal bovine serum (FBS). Then, 23 nL of compounds or DMSO were delivered to each well using a pin tool. Plates were incubated at 37 degrees C, 5% CO2 for 18 hr. Then 2.5 uL luminescent substrate mix (in-house prepared: 150 mM Tris-Cl, pH 7.6, 3 mM MgCl2, 1% Triton X-100, 5 mM DTT, 0.5 mM CoA, 0.15 mM ATP, 0.44 mM D-luciferin, final concentrations) was added to each well. Plates were then incubated for 15 minutes at room temperature, and subsequently measured on a ViewLux plate reader for luminescent signal using a clear filter with a 10 second exposure and 2x binning. The %Activity was determined from the corrected luminescence values.
Concentration-response curves were fitted to the signals arising from the resulting luminescence. The concentration-effect curves were then classified based on curve quality (r2), response magnitude and degree of measured activity, and compounds were subsequently categorized based on their curve class.
Keywords: biased agonism, beta2-AR, beta-arrestin, GPCR, 7TMR, Tango, luminescence, MLSMR, MLPCN, NIH Roadmap, qHTS, NCGC
In the case of `C=CCN1CC[C@]23CCCCC2[C@H]1Cc1ccc(O)cc13` (stereo not given in full), the “activation” value is reported as -0.646%.
For `CC1=NN=C(c2ccc(N)cc2)c2cc3c(cc2C1)OCO3`, the “activation” value was 1.32%.
With `CCCN1CCO[C@@H]2c3cc(O)ccc3OC[C@H]21` the outcome was “inactive”.
In the case of `Cc1c(C(=O)c2cccc3ccccc23)c2cccc3c2n1[C@H](CN1CCOCC1)CO3`, the “activation” value is reported as 9.86%.
For `c1ccc(CCCN2CCN(CCOC(c3ccccc3)c3ccccc3)CC2)cc1`, the “activation” value was -0.0222%.
In the case of `O=C(O)Cc1cnc[nH]1`, the “activation” value is reported as 0.185%.
With `NC1CCc2cc(O)c(O)cc2C1` (stereo not given) the “activation” value was 0.276%.
In the case of `CCCN1CCC[C@H](c2cccc(O)c2)C1`, the “activation” value is reported as -0.37%.
`CN[C@@H]1C[C@@H](c2ccc(Cl)c(Cl)c2)c2ccccc21` was tested, and the “activation” value was -1.68%.
For `c1ccc(C2(c3ccccc3)CC2C2=NCCN2)cc1` (stereo not given), the “activation” value was -0.314%.
`CNCCc1ccc(O)c(O)c1` was tested, and the “activation” value was 8.94%.
For `NC(CCP(=O)(O)O)C(=O)O` (stereo not given), the “activation” value was -0.353%.
For `NC(N)=NOCCC(N)C(=O)O` (stereo not given), the “activation” value was 0.231%.
`CN1C2CCC1CC(OC(=O)c1cc(Cl)cc(Cl)c1)C2` (stereo not given) was tested, and the “activation” value was -0.271%.
In the case of `O=C(O)CC[N+](=O)[O-]`, the “activation” value is reported as 1.48%.
With `CC(C)Oc1cccnc1N(C)C1CCN(Cc2ccccc2)CC1` the “activation” value was 0.41%.
`COC(=O)[C@@H](N)CCCN=C(N)N[N+](=O)[O-]` was tested, and the “activation” value was 0.195%.
In the case of `CCCCc1ccc(C(=O)O)nc1`, the “activation” value is reported as -0.211%.
With `NC(CP(=O)(O)O)C(=O)O` (stereo not given) the “activation” value was 0.0146%.
For `Clc1cnc(Oc2ccc(Oc3ncc(Cl)cc3Cl)cc2)c(Cl)c1`, the “activation” value was -0.0512%.
With `C[N+]1(C)C2CCC1CC(OC(=O)C(CO)c1ccccc1)C2` (stereo not given) the outcome was “inactive”.
For `CC[C@@]1(O)C(=O)OCc2c1cc1n(c2=O)Cc2cc3ccccc3nc2-1`, the “activation” value was 1.58%.
With `Oc1ccc2c3c1O[C@H]1c4[nH]c5c(c4C[C@@]4(O)[C@@H](C2)N(CC2CC2)CC[C@]314)C[C@@]1(O)[C@H]2Cc3ccc(O)c4c3[C@@]1(CCN2CC1CC1)[C@H]5O4` the “activation” value was 1.04%.
With `Cc1nccc2c1[nH]c1ccccc12` the “activation” value was 0.0319%.
In the case of `C[C@]12CCC3C(CC[C@H]4C[C@H](O)CC[C@]34C)C1CC[C@@H]2C(=O)CO` (stereo not given in full), the “activation” value is reported as -0.153%.
With `CCCN(CCC)[C@@H]1CCc2ccc(O)cc2C1` the “activation” value was -0.0958%.
For `C/C=C(/C)C(=O)O[C@H]1C(C)=C2[C@H]([C@@H]1OC(=O)CCCCCCC)[C@@](C)(OC(C)=O)C[C@H](OC(=O)CCC)[C@@]1(O)[C@H]2OC(=O)[C@@]1(C)O`, the “activation” value was -1.55%.
`NCCc1c[nH]c2ccc(O)cc12` was tested, and the “activation” value was -0.136%.
`S=C(NC1CCCCC1)N1CCC(c2cnc[nH]2)CC1` was tested, and the “activation” value was 0.0973%.
`CC[C@@H](C(N)=O)N1CCCC1=O` was tested, and the “activation” value was -1.48%.
`C#CCOC(=O)C1=CCCN(C)C1` was tested, and the “activation” value was 2.51%.
With `Cn1cnc(CCN)c1` the “activation” value was -1.09%.
`C[C@@H](N)Cc1cnc[nH]1` was tested, and the “activation” value was 1.89%.
With `CC(C)NC(C)Cc1ccc(I)cc1` (stereo not given) the “activation” value was 1.39%.
In the case of `O=C(N[C@H]1CN2CCC1CC2)c1ccc(Cl)cc1`, the “activation” value is reported as -0.632%.
`NCc1cc(=O)[nH]o1` was tested, and the “activation” value was -0.0392%.
For `COc1cc(C(O)CN)ccc1O` (stereo not given), the “activation” value was 0.0773%.
For `NC(=NCCC[C@H](N)C(=O)O)N[N+](=O)[O-]`, the “activation” value was -0.274%.
For `CNCCc1c[nH]c2ccc(O)cc12`, the “activation” value was 2.28%.
`O=C(Cc1ccc(Cl)c(Cl)c1)N1CCCCC1CN1CCCC1` (stereo not given) was tested, and the “activation” value was -0.0052%.
